SMN2 splice up – SMN2 splice variant enhancement. Potency, µM (top dose mostly 46.1 µM), usual class: activators. HEK293 SMN2-luciferase splicing reporter, luminescence, 30-36 h. hit rate 2.8% among 210,000; further: nearly all actives have a fitted effect of over 55% in size
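HEK293 cells carry an SMN2 […]–luciferase reporter in which exon 7 inclusion puts luciferase in frame. Cells were plated 10-12 h before compound addition, then incubated 30-36 h at 37C. ONE-Glo luminescence was read; sodium butyrate at 4.5 mM final served as control.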
KinaseGlo FLuc – Kinase-Glo luciferase inhibition (counter-screen); hit rate 0.28% among 200,000; Kinase-Glo luciferase, ATP luminescence, 8 min; AID 1379; Q27757; Potency, µM (top dose mostly 38.3 µM), actives largely listed as inhibitors; further: nearly all actives have a fitted effect of over 60% in size
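Inhibition of Kinase-Glo luciferase light generation was assessed at 10 uM ATP in pH 7.2 imidazole buffer, with luminescence measured after eight minutes at ambient temperature.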
NPC1 promoter act – activates the NPC1 promoter | Huh7 NPC1 promoter luciferase reporter, 24 h | Potency, µM (top dose mostly 9.22 µM), actives largely listed as activators | hit rate 2.4% among 320,000; further: nearly all actives have a fitted effect of over 60% in size
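Huh7 cells stably carrying NPC1 promoter–luciferase, plated in Opti-MEM with 10% FBS for 2 h, were exposed to compound in DMSO for 24 h at 37 °C; luciferase reagent was added for 10 min and luminescence read.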
ELG1 genotox – induces genotoxicity in HEK293T cells with luciferase-tagged ELG1; Potency, µM (doses to about 46 µM), hits mostly activators; hit rate 1.3% among 330,000; AID 504466; HEK293T ELG1-luciferase reporter, luminescence, 16 h; further: nearly all actives have a fitted effect of over 60% in size
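HEK293T cells expressing luciferase-tagged ELG1 were treated with compound or DMSO for 16 hr at 37°C. Luciferase activity was then read after 30 min with ONE-Glo at room temperature; rising signal flags genetic stress.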
FLuc modulator – firefly luciferase modulation, counter-screen for miR-21 project; P08659; purified FLuc, Km substrates, luminescence inhibition; hit rate 6.9% among 360,000; Potency, µM (doses to about 57.5 µM), most hits filed as inhibitors; further: nearly all actives have a fitted effect of over 55% in size
Target sequence (P08659 whole entry, looked up): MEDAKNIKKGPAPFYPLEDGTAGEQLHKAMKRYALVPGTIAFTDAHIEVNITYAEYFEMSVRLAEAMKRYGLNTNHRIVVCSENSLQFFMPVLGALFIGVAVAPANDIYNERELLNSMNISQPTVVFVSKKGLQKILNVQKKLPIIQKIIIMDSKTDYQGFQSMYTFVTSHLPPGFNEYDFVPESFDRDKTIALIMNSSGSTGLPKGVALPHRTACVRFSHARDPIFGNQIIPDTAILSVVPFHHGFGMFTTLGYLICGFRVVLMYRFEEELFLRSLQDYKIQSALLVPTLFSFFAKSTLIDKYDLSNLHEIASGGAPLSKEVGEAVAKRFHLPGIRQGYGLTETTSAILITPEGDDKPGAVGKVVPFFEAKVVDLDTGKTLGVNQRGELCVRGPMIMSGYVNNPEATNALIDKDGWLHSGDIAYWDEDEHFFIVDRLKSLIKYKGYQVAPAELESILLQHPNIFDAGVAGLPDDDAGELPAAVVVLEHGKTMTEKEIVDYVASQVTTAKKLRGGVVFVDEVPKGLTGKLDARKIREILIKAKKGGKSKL
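Biochemical qHTS of compounds, final roughly 60 µM downward over six points, against 10 nM purified firefly luciferase using Km concentrations of substrates (10 uM D-luciferin, 10 uM ATP) in Tris acetate pH 7.5 buffer; luminescence output.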
Rab9 prom act – activates the Rab9 promoter | Potency, µM (titrated, usually from 9.22 µM), actives largely listed as activators | hit rate 2.8% among 320,000 | AID 485297 | Huh7 Rab9 promoter-luciferase reporter, luminescence, 24 h; further: nearly all actives have a fitted effect of over 60% in size
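Cells were plated at 1500 per well in reduced-serum medium with 10% FBS and left 2 h. Compound in DMSO was then added for 24 h at 37 °C. Reporter signal was read by luminescence after 10 min with luciferase detection reagent.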
Hits are given with their value; – = inactive; ? = inconclusive; · = not tested or not shown; [ ] = remark or other dose. Shown are actives, neighbours in structure and some others; about 7.5% of the full set was active somewhere. The call rests on the fitted dose curve; in most records, active means well fitted curve in the direction sought with a large enough effect; inconclusive means small, poorly fitted or top-dose-only effect, or another doubt; inactive means no such curve, though single readings can be large; an effect the other way counts as inactive or inconclusive.

SMILES | SMN2 splice up | KinaseGlo FLuc | NPC1 promoter act | ELG1 genotox | FLuc modulator | Rab9 prom act
O=C(CCc1nnc(CCCc2ccccc2)o1)N1CCCCCC1 | · | – | ? | ? | 21µM | ?
Cc1ccc2c(c1)C(=O)C(=O)N2CCOc1ccccc1 | – | – | – | ? | 13µM | –
COC(=O)Cn1c(=NC(=O)c2ccc([N+](=O)[O-])s2)sc2cc(Br)ccc21 | – | – | – | – | – | –
CCOC(=O)c1cc(C)n(-c2ccccc2)c1C | · | · | – | ? | 15µM | –
COc1cc(/C=N/NC(=O)c2cccc(C(=O)N/N=C/c3ccc(O)c(OC)c3)n2)ccc1O | · | · | – | – | 0.85µM | –[1.84 µM]
CC(C)NC(=O)/C(C#N)=C/c1ccc2c(c1)OCCO2 | – | – | – | – | 9.5µM | –
OCCC1CN(C/C=C/c2ccco2)CCN1Cc1ccccc1 (stereo not drawn) | · | · | – | – | – | –
CCOc1cc(C2NN=C(c3ccccc3)S2)ccc1OCc1ccccc1Cl (stereo not drawn) | – | – | ? | ? | 7.6µM | ?
Cc1ccc(C)c(-c2cc(C(=O)NNC(=S)NCC(C)C)c3ccccc3n2)c1 | · | · | – | – | ? | –
COc1ccccc1-c1nc(-c2ccc(C)nc2OC)no1 | 12.6µM | – | 3.98µM | 8.2µM | 4.26µM | 2µM
Oc1c(Cl)cc(Cl)cc1/C=C/c1ccc2cccc(O)c2n1 | – | – | – | – | ? | –
O=C(Nc1nc2ccccc2s1)C1c2ccccc2Oc2ccccc21 | – | – | – | – | – | –
O=C(Cn1ncc2c3ccccc3n(Cc3cccc(Cl)c3)c2c1=O)N1CCCCCC1 | – | · | · | · | – | ·
O=C(COC(=O)c1cccc(S(=O)(=O)Nc2ccc(F)cc2)c1)NCCN1C(=O)CSC1=O | · | · | – | – | – | –
CCOC(=O)c1c(C)n(-c2ccccc2)c2ccc(OC(=O)c3cc(OC)cc(OC)c3)cc12 | – | · | · | · | – | ·
O=C(Nc1ccc(O)c(-c2nc3ccccc3s2)c1)C1=COCCO1 | – | – | – | – | – | –
COc1cccc(-c2noc(C3CCCN(C(=O)CC(C)(C)C)C3)n2)c1 (stereo not drawn) | · | – | – | – | – | –
Cc1csc2c(N3CCN(S(=O)(=O)c4ccc(Cl)cc4)CC3)ncnc12 | · | · | – | – | – | –
CC(=O)c1c(C)nn(C(=O)c2cccs2)c1C | – | – | – | – | – | –
Nc1c(-c2ccccn2)cnn1-c1nc(-c2ccc(F)cc2)cs1 | – | – | – | – | 9.5µM | –
Cc1ccc(Nc2nc(C)nc(N)c2S(=O)(=O)c2ccccc2)cc1 | – | · | · | · | – | ·
O=C(N/N=C/c1ccc(OCC(=O)N2CCCCC2)cc1)c1ccccc1O | – | – | – | – | 15µM | –
O=C(Nc1cc2c3c(c1)CC(=O)N3CCC2)c1ccc(Cl)cc1 | · | · | – | ? | 15µM | –
O=C(CN1C(=O)NC2(CCCC2)C1=O)NNC(=O)c1ccc(F)cc1 | · | · | – | – | – | –
CC(C)(C)Cc1nc(-c2ccc(Cl)cc2)no1 | – | – | – | – | 15µM | –
SMILES | SMN2 splice up | KinaseGlo FLuc | NPC1 promoter act | ELG1 genotox | FLuc modulator | Rab9 prom act
Cn1c(=O)c(C(=O)NCc2ccc(F)cc2)c(O)c2ccccc21 | · | · | – | – | – | –
COc1ccc(/C=N/NC(=O)c2cc(-c3ccccc3)nc3ccccc23)c(OC)c1 | · | · | – | – | 17µM | –
CCOc1ccc(CCNC(=O)CN2C(=O)COc3ccc(S(=O)(=O)N4CCC(C)CC4)cc32)cc1 | – | · | · | · | – | ·
Cc1ccc(OCC(=O)c2cc(C)n(C3CC3)c2C)c([N+](=O)[O-])n1 | – | – | – | – | – | –
O=C(OCC(=O)N1CCCC1)c1c[nH]c2ccccc12 | · | · | – | – | · | –
O=C(Nc1ccc(S(=O)(=O)Nc2ncccn2)cc1)c1ccc2ncsc2c1 | · | · | – | – | ? | –
COC(=O)N/N=C/c1ccc(Oc2ccccc2)cc1 | 11µM | – | ? | ? | 15µM | ?
CC(/C=C1\SC(=S)N(CCC(=O)Nc2nc(C)cs2)C1=O)=C\c1ccccc1 | · | · | – | – | ? | –
CC(C)c1ccc(-c2nnn(CCC(=O)O)n2)cc1 | – | – | – | – | 9.53µM | –
O=C1CCN(CCc2ccccc2)CCN1[C@H](CSc1ccccc1)c1ccccc1 | · | · | – | – | ? | –
O=C1c2ccccc2NC2(CCCCC2)N1c1ccc(O)cc1 | 8.91µM | – | – | ? | ? | –
NC(=O)c1ccc(-c2ccc(Br)cc2)o1 | – | – | – | ? | 19µM | –
O=C(Nc1cccc(F)c1)c1ccc2snnc2c1 | – | · | · | · | – | ·
CNS(=O)(=O)c1cn(CC(=O)N2CCN(c3cc(C)ccc3C)CC2)cc1S(=O)(=O)NC | · | · | · | · | – | ·
Cc1ccc(-c2nc3ccsc3c(=O)o2)cc1 | – | – | 2.8µM | 18µM | 2.7µM | 2.5µM
COc1ccc(-c2noc(COC(=O)c3ccco3)n2)cc1OC | · | · | – | – | – | –
COc1cc(C(=O)Nc2ccc(-n3cnnn3)c(C)c2)cc(OC)c1OC | – | – | – | – | ? | –
COc1ccc(OCc2ccc(-c3nc(C#N)c(N4CCC(C)CC4)o3)o2)cc1 | · | · | · | · | – | ·
CCCC(=O)Nc1ccc(C(=O)Nc2nc(CC(=O)OCC)cs2)cc1 | – | – | – | – | 15µM | –
CN(C)c1ccc(NC(=O)CSC2=Nc3ccccc3C3=NC(CC(=O)NCc4ccc5c(c4)OCO5)C(=O)N23)cc1 (stereo not drawn) | · | · | · | · | – | ·
O=C(N/N=C/c1cccnc1)c1ccc2c(c1)OCCO2 | 8.9µM | ? | ? | ? | 6µM | 3.2µM
Cc1cccc(NC(=O)C(=O)NCC2CCCO2)c1 (stereo not drawn) | · | – | 2.51µM | ? | 21.3µM | 0.708µM
C/C(N)=C(/C#N)C(=O)CSc1nnc(Nc2ccccc2C)s1 | – | – | ? | – | ? | –
Cc1cc(N=Nc2ccc(C)c(N=Nc3cc(C)c(N)cc3N)c2)c(N)cc1N | · | · | 2.8µM | 2.3µM | 0.54µM | 2.8µM
O=C(COC(=O)C(O)c1ccccc1)c1ccc2c(c1)OCCO2 (stereo not drawn) | – | – | – | – | 1.5µM | –
SMILES | SMN2 splice up | KinaseGlo FLuc | NPC1 promoter act | ELG1 genotox | FLuc modulator | Rab9 prom act
Cc1ccccc1-c1nnc(-c2ccccc2C)o1 | 22µM | – | ? | ? | 6.7µM | ?
COc1ccc(C(CC(=O)c2ccc(O)cc2)S(=O)(=O)c2ccc(C)cc2)cc1 (stereo not drawn) | – | – | ? | ? | 9.53µM | –
CCc1ccc(NC(=O)c2cccc(C(=O)Nc3ccc(CC)cc3)n2)cc1 | · | · | – | – | 5.4µM | –
O=C(NCCc1csc(-c2ccc(C(F)(F)F)cc2)n1)c1ccc(F)c(F)c1 | · | · | · | · | – | ·
CSc1ccccc1N=Cc1nc(-c2ccccc2)oc1O | – | – | – | ? | 9.5µM | –
COC(=O)c1ccc(COc2cccc(OC)c2)o1 | – | – | – | 23µM | ? | –[1.84 µM]
COc1ccc(-c2cc(-c3ccccc3)nc(Cl)n2)cc1OC | · | · | – | – | ? | –
COc1ccc(NC(=O)Nc2nc3ccccc3s2)cc1 | · | · | 1.8µM | ? | 2.4µM | 1.6µM

Bioassay records deposited in PubChem by National Center for Advancing Translational Sciences (NCATS).
